The values below come from PubChem BioAssay (NCI).

SMILES strings stand for the structures. This is part of a sample that, as a whole, favours compounds with a hit. Of some 83,000 tested, about 20% had one in any assay.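 48-hour exposure, single concentration, 96-well plates; percent growth endpoint where 0 means no net growth. Active: below 10.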 Values without a mark were called inactive. Activity calls are given as the source filed them.

Test systems include SK-MEL-2 melanoma; EKVX NSCLC; SN12C renal; UO-31 renal; TK-10 renal; ACHN renal; CAKI-1 renal; A498 renal; MOLT-4 leukemia; SR leukemia; RPMI-8226 leukemia; OVCAR-8 ovarian; OVCAR-5 ovarian; OVCAR-4 ovarian; SK-OV-3 ovarian; IGROV1 ovarian; OVCAR-3 ovarian; HS 578T breast; NCI/ADR-RES ovarian; CCRF-CEM leukemia.
What all share (assay): NCI-60 one-dose screen, 48 h (100 = growth as untreated, 0 = no growth, -100 = all killed)
Holding throughout (settings): 10 µM unless noted

Turning to `CCCCCCCCCN1C(=O)/C(=c2\sc3n(c2=O)C2C(NN=3)N(CC)C(=O)N2CC)c2ccccc21` (stereo not given), the growth with SK-MEL-2 melanoma was 76.2%; in the assay on EKVX NSCLC, 69.1%; in the assay on SN12C renal it was 66.3%; in the assay with UO-31 renal, 53.4%; with TK-10 renal it was 71.1%; in the assay with ACHN renal it was 59%. Moreover, the growth with CAKI-1 renal was 34.8%; in the assay with A498 renal, 18.8%; in the assay with MOLT-4 leukemia, 99.7%; in the assay with SR leukemia, 5.57% (active); in the assay on RPMI-8226 leukemia, 80.4%; in the assay on OVCAR-8 ovarian it was 36.7%. For the same molecule, the growth with OVCAR-5 ovarian was 80.8%; in the assay on OVCAR-4 ovarian it was 13.2%; in the assay on SK-OV-3 ovarian, 93.7%; in the assay on IGROV1 ovarian, 54.1%; with OVCAR-3 ovarian, 21.1%; with HS 578T breast it was 26.7%. The growth with NCI/ADR-RES ovarian is 46.9%.
Turning to `CC(C)CCC[C@@H](C)[C@H]1CC[C@H]2[C@@H]3CC[C@H]4C/C(=N/O)CC[C@]4(C)[C@H]3CC[C@]12C`, the growth in the assay with SK-MEL-2 melanoma is 101%; with EKVX NSCLC it was 101%; in the assay with SN12C renal, 103%; in the assay with UO-31 renal it was 94.3%; in the assay on TK-10 renal, 105%; with ACHN renal, 110%. Besides, the growth is 96.7% in the assay with CAKI-1 renal; 100% in the assay on CCRF-CEM leukemia; 95.9% with MOLT-4 leukemia; 99.6% in the assay with SR leukemia; 101% with RPMI-8226 leukemia; 96.8% with OVCAR-8 ovarian. In addition, the growth is 119% in the assay on OVCAR-4 ovarian; 104% in the assay on SK-OV-3 ovarian; 111% in the assay with IGROV1 ovarian; 113% in the assay on OVCAR-3 ovarian; 101% in the assay with HS 578T breast; 111% with NCI/ADR-RES ovarian.
As for `C#CCN1C(=O)/C(=c2\sc3n(c2=O)NC2C(N=3)N(CC)C(=O)N2CC)c2ccccc21` (stereo not given), the growth is 91.3% with SK-MEL-2 melanoma; 69.7% in the assay on EKVX NSCLC; 71% with SN12C renal; 47.9% in the assay on UO-31 renal; 96.5% with TK-10 renal; 54.4% in the assay with ACHN renal. The growth in the assay on CAKI-1 renal was 30.1%; in the assay on A498 renal, 36.8%; in the assay on MOLT-4 leukemia, 68.5%; with SR leukemia, 15.5%; in the assay on RPMI-8226 leukemia, 59.3%; in the assay with OVCAR-8 ovarian it was 66.9%. In addition, the growth in the assay on OVCAR-5 ovarian is 73.8%; with OVCAR-4 ovarian it was 51.9%; in the assay with IGROV1 ovarian it was 66%; with OVCAR-3 ovarian, 23.1%; with HS 578T breast, 56.6%; in the assay with NCI/ADR-RES ovarian, 41.7%.
Turning to `CCc1c(C(=O)Nc2ccc3ccccc3c2)[nH]c(C)c1C(C)=O`, the growth in the assay on SK-MEL-2 melanoma is 87.9%; in the assay on EKVX NSCLC, 84.3%; in the assay with SN12C renal, 96.6%; in the assay with UO-31 renal, 86.8%; in the assay on TK-10 renal, 99.8%; in the assay on ACHN renal, 98.6%. The growth in the assay with CAKI-1 renal is 86.4%; with A498 renal, 80.2%; in the assay on CCRF-CEM leukemia, 96.1%; with MOLT-4 leukemia it was 68.5%; with RPMI-8226 leukemia, 75.8%; in the assay with OVCAR-5 ovarian, 101%. The growth is 76.7% in the assay on OVCAR-4 ovarian; 99.7% with SK-OV-3 ovarian; 108% in the assay on IGROV1 ovarian; 103% in the assay with OVCAR-3 ovarian; 98.5% with HS 578T breast; 94.8% in the assay with NCI/ADR-RES ovarian.
On to `COc1ccc(OC)c(/C=C2\Oc3cc(OCCN4CCCC4)ccc3C2=O)c1`, for which the growth was 106% in the assay with SK-MEL-2 melanoma; 95.2% in the assay on EKVX NSCLC; 92.8% with SN12C renal; 74.1% with UO-31 renal; 110% in the assay with TK-10 renal; 92.7% in the assay with ACHN renal. For the same molecule, the growth in the assay on CAKI-1 renal is 79.7%; with A498 renal, 78.2%; in the assay with MOLT-4 leukemia, 87.5%; with SR leukemia, 56.6%; in the assay on RPMI-8226 leukemia, 93.5%; in the assay with OVCAR-8 ovarian it was 92%. Further, the growth in the assay with OVCAR-5 ovarian is 94.5%; in the assay with OVCAR-4 ovarian it was 98.5%; in the assay with IGROV1 ovarian, 95.8%; in the assay on OVCAR-3 ovarian, 101%; in the assay with HS 578T breast, 86.4%; with NCI/ADR-RES ovarian, 86.4%.
As to `NC(=O)c1cccc(N2Cc3ccccc3OC3=C2C(=O)c2c(O)ccc(O)c2C3=O)c1`, the growth in the assay on SK-MEL-2 melanoma was -38.7% (active); in the assay on EKVX NSCLC, -0.27% (active); in the assay on SN12C renal, -53.5% (active); with UO-31 renal, -86.7% (active); in the assay on TK-10 renal it was -99.7% (active); with ACHN renal, -93.7% (active). Further, the growth in the assay on CAKI-1 renal was -99.4% (active); with CCRF-CEM leukemia, -8.27% (active); in the assay with MOLT-4 leukemia, -36.2% (active); in the assay with SR leukemia it was -5.71% (active); in the assay on RPMI-8226 leukemia it was -13.4% (active); with OVCAR-8 ovarian, -41.9% (active). Besides, the growth is -68.1% (active) in the assay with OVCAR-5 ovarian; -93.5% (active) with OVCAR-4 ovarian; 20.8% in the assay on SK-OV-3 ovarian; -94.2% (active) in the assay on OVCAR-3 ovarian; 20.9% in the assay with HS 578T breast; 10% with NCI/ADR-RES ovarian.
In the case of `Cc1ccccc1C(=O)c1ccccc1C(=O)O`, the growth is 124% with SK-MEL-2 melanoma; 105% with EKVX NSCLC; 105% in the assay with SN12C renal; 89.7% in the assay on UO-31 renal; 96.5% in the assay on TK-10 renal; 111% with ACHN renal. Further, the growth is 88.8% with CAKI-1 renal; 126% with A498 renal; 103% in the assay with CCRF-CEM leukemia; 99.5% in the assay with MOLT-4 leukemia; 102% with RPMI-8226 leukemia; 107% in the assay on OVCAR-8 ovarian. Also, the growth in the assay on OVCAR-5 ovarian was 111%; in the assay on SK-OV-3 ovarian, 118%; in the assay on OVCAR-3 ovarian it was 107%; in the assay on HS 578T breast, 106%; with NCI/ADR-RES ovarian it was 108%.
Regarding `CCN(Cc1ccc(CN(CC)C(=O)C(Cl)(Cl)Cl)cc1)C(=O)C(Cl)(Cl)Cl`, the growth in the assay on SK-MEL-2 melanoma is 89%; in the assay with EKVX NSCLC, 68.3%; with SN12C renal, 97.8%; in the assay with UO-31 renal, 78.7%; in the assay with TK-10 renal it was 96.1%; with ACHN renal it was 91.1%. The growth in the assay on CAKI-1 renal is 72%; in the assay on A498 renal, 82.6%; with MOLT-4 leukemia, 29.9%; in the assay with SR leukemia, 32.8%; in the assay on RPMI-8226 leukemia it was 32.5%; in the assay on OVCAR-8 ovarian, 89.6%. Further, the growth is 101% in the assay on OVCAR-5 ovarian; 74.7% with OVCAR-4 ovarian; 91.2% with SK-OV-3 ovarian; 94.9% with IGROV1 ovarian; 74.4% with OVCAR-3 ovarian; 89.7% in the assay with HS 578T breast. In addition, the growth in the assay on NCI/ADR-RES ovarian was 86.6%.
